Screens (PubChem)
Only some compounds are listed: those with a hit (about 3.2% of all), similar ones and a draw of the others.
AMA1 RON2 block = inhibitors of Plasmodium falciparum AMA1-RON2 interaction; AID 720542; Potency, µM (doses to about 58.2 µM), most hits filed as inhibitors; AlphaScreen AMA1-biotinylated RON2 peptide binding; actives 0.2% (n = 360,000); also: nearly all actives have a fitted effect of over 45% in size
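AMA1 (3D7) with his tag at 25 nM final met compounds first, then biotinylated RON2 peptide at 25 nM; detection used donor plus acceptor beads, 10 µg/mL apiece, read by AlphaScreen after 30 min at room temperature.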
AmpC inh detg = AmpC beta-lactamase inhibition with detergent present. P00811. AmpC hydrolysis of nitrocefin, absorbance 480 nm, 0.01% Triton. Potency, µM (titrated, usually from 114 µM), usual class: inhibitors. actives 0.041% (n = 370,000); also: nearly all actives have a fitted effect of over 25% in size
Target sequence (P00811 whole entry, looked up): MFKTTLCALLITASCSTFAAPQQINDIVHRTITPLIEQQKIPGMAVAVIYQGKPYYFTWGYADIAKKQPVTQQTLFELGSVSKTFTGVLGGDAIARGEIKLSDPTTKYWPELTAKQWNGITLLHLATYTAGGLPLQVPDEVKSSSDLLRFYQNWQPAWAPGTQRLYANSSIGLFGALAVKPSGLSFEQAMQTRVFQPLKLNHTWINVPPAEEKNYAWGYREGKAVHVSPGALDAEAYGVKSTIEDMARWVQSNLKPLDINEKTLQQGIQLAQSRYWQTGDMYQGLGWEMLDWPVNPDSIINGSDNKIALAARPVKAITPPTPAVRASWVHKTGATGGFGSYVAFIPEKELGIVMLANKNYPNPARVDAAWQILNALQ
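20 mM phosphate pH 7.0 + 0.01% (detergent screen) or 0.0001% Triton X-100; 5.3 nM AmpC reagent; cpd preinc 15 min RT; nitrocefin (800 uM stock) to start; A480 q20 s × 4 min; Activity was normalised to no-enzyme and no-compound control wells.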
Sm TGR inh = blocks Schistosoma mansoni thioredoxin glutathione reductase; Potency, µM (titrated, usually from 114 µM), usual class: inhibitors; purified TGR, DTNB reduction, TNB absorbance 405 nm; actives 3% (n = 360,000); also: nearly all actives have a fitted effect of over 60% in size
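TGR 20 nM + NADPH 100 uM (dispensed conc.), cpd preinc 15 min RT; start with NADPH (500 uM addition) then DTNB (15 mM addition). Kinetic TNB absorbance, 405 nm filter. Four-parameter Hill fit across titration.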
RE007 growth inh = less growth of the S. pombe RE007 Vpr strain; S. pombe RE007 Vpr strain, BacTiter-Glo ATP luminescence, 24 h; Potency, µM (series often up to 92.2 µM), hits mostly inhibitors; actives 0.21% (n = 360,000); AID 651644; active = well fitted falling curve with a large enough effect; inconclusive = small, poorly fitted or top-dose-only effect; inactive = no such curve, though single readings can be large or run the other way; also: nearly all actives have a fitted effect of over 50% in size
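Fission yeast strain RE007, carrying one chromosomally integrated HIV-1 vpr copy, was seeded at OD 0.01 in PMG+AL medium with 23 nL pinned compound. After 24 h at 30 °C and 99% humidity, viability was read by BacTiter-Glo luminescence.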
AmpC inh no detg = blocks E. coli AmpC beta-lactamase in detergent-free assay | P00811 | AmpC nitrocefin hydrolysis, absorbance 480 nm, 0.0001% Triton | Potency, µM (top dose mostly 57.1 µM), actives largely listed as inhibitors | actives 0.52% (n = 330,000); also: nearly all actives have a fitted effect of over 20% in size
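AmpC (5.3 nM in the dispensed reagent) in 20 mM phosphate pH 7.0 with 0.01% (detergent screen) or 0.0001% Triton X-100 was preincubated with compounds for 15 min at room temperature. Nitrocefin was then added from an 800 uM solution, and hydrolysis was followed at 480 nm.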
A number is an active result; . = inactive; ? = inconclusive; / = not tested or not shown; [ ] = remark or other dose. Unless noted, calls follow the shape of the dose curve; as a rule, active = well fitted curve in the direction sought with a large enough effect; inconclusive = small, poorly fitted or top-dose-only effect, or another doubt; inactive = no such curve, though single readings can be large; an effect the other way counts as inactive or inconclusive.

SMILES	AMA1 RON2 block	AmpC inh detg	Sm TGR inh	RE007 growth inh	AmpC inh no detg
O=[N+]([O-])c1ccc(NC(c2ccccc2)c2ccc3cccnc3c2O)cc1 (stereo unspecified)	.	/	/	.	/
CN1CCN(Cc2c(O)ccc3c(-c4ccccc4)cc(=O)oc23)CC1	.	.	31.6µM	.	.
CCN(CC)Cc1c(O)ccc2c(-c3ccccc3)cc(=O)oc12	.	?	.	.	.
COc1ccc(CNC(=O)c2ccc(Cn3c(=O)c4cccn4c4cccnc43)cc2)c(OC)c1	/	.	.	/	/
O=C(Nc1ccc(Cl)c(-c2nc3ccccc3o2)c1)c1ccc(-c2cccc([N+](=O)[O-])c2)o1	/	.	.	/	/
Cc1ccccc1NC(=O)C1CC(=O)n2ncnc2N1 (stereo unspecified)	.	.	35µM	.	.
O=C(NCc1cccnc1)c1ccccc1NS(=O)(=O)c1ccc(F)cc1	.	.	.	.	.
O=C1c2ccccc2C(=O)N1OS(=O)(=O)c1ccc(F)cc1	.	45µM	0.71µM	.	.
COc1ccc(-c2nc3sc(CCNC(=O)C(=O)Nc4c(C)cccc4C)c(C)n3n2)cc1	/	.	.	/	/
COc1ccccc1NC(=O)c1sc2ncn(Cc3ccc(C)cc3)c(=O)c2c1C	.	.	.	.	0.316µM
O=C1NC(=O)C(c2ccccc2[N+](=O)[O-])=C1Nc1ccc(O)c(Cl)c1	.	.	7.08µM	.[18.4 µM]	.
CC1(C)CC(=O)c2sc(NC(=O)CCS(=O)(=O)c3ccccc3)nc2C1	.	.	.	.	.
CCCSCCCNC(=O)c1ccc2nc(Cc3ccccc3)oc2c1	/	.	.	/	/
Cc1ccc(S(=O)Cc2ccc(C(=O)N3CCN(C(=O)c4ccco4)CC3)o2)cc1 (stereo unspecified)	.	.	?	.	.
Cc1ccc(S(=O)(=O)CCC(=O)Nc2ccc(Br)cc2)cc1	.	.	.	.	.
CCc1nnc(NC(=O)CSc2nnc(-c3ccco3)n2C)s1	.	?	.	.	.
CC(C)(C)C(=O)/C(=C\c1ccc([N+](=O)[O-])cc1)n1cncn1	/	.	2.2µM	/	.
Cc1ccc(CN(C(=O)c2ccccc2)c2ccccn2)o1	/	.	.	/	/
N#C/C(=C\c1ccc(O)c(O)c1)C(=O)c1ccc(O)c(O)c1	?	?	.	.[18.4 µM]	.
Fc1ccccc1NC(=S)Nc1ccc(Br)cc1	.	.	50µM	.	.
OC(c1ccccn1)c1c[nH]c2ccccc12 (stereo unspecified)	.	.	22µM	.	.
COC(=O)c1ccc(N2CCc3ccccc32)c([N+](=O)[O-])c1	12.6µM	.	.	.	.
CSCCC(NC(=O)COc1ccccc1)C(=O)OCC(=O)c1ccccc1 (stereo unspecified)	.	.	.	?	.
CC(=O)Nc1cc(C(=O)NCc2ccccc2Cl)ccc1Sc1ccc(F)cc1	/	.	.	/	/
Cc1ccc(-c2cc(-c3ccccc3[N+](=O)[O-])[nH]n2)c(O)c1	.	.	.	.	.
SMILES	AMA1 RON2 block	AmpC inh detg	Sm TGR inh	RE007 growth inh	AmpC inh no detg
COc1ccc(N2CC3=C(C2=O)C(c2ccc(Br)cc2)NC(=O)N3C)cc1 (stereo unspecified)	/	.	.	/	/
COCCCn1c(N)c(C(=O)Nc2ccccc2)c2nc3ccccc3nc21	.	.	.	.	.
CN(C)CCCN1c2ccc(O)cc2Sc2ccc(Cl)cc21	20µM	/	/	.	/
COc1ccc(NC(=O)c2ccc(-c3nc(CSc4ccccc4)c(C)o3)cc2)c(OC)c1	/	.	.	/	/
C(=NN1CCCCCC1)c1ccccc1	.	/	/	.	/
O=C(CCl)NNC(=O)c1c(O)c2ccccc2[nH]c1=O	.	.	14µM	.	.
Cc1ccc(C)c(N2CCN(CCCNC(=O)c3ccc4nc(CCc5ccccc5)oc4c3)CC2)c1	/	.	.	/	/
CCOC(=O)N1CCN(Cc2cc(Cl)c3cccnc3c2O)CC1	.	.	32µM	?	.
Cc1ccc2scc(N3CCCCC3C)c(=O)c2c1 (stereo unspecified)	/	.	.	/	/
